From PubChem BioAssay
Shown is part of a subset that was picked to be rich in hits.
ERG Ets-DNA blk: ERG Ets/DNA interaction inhibition. P11308. fluorescence polarization, His-ERG Ets domain / labelled DNA. Potency, µM (series often up to 76.9 µM), without a hit: at the highest dose FP activity, negative = inhibition, usual class: inhibitors. hit rate 0.028% among 370,000. AID 624246; active means well fitted inhibition curve with a large enough effect in the polarisation, with a control signal flat; inconclusive means small, poorly fitted or top-dose-only effect, or effect the other way, or a change in a side signal; inactive means no such curve, though single readings can be large or run the other way; the % refers to the polarisation;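 further: polarization taken with two DNA probes labelled with fluorescein and Texas red; potency means the concentration at half of the fitted maximal effect; % of control where 0% means no effect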
Target sequence (P11308 whole entry, looked up, the tested form may be a part): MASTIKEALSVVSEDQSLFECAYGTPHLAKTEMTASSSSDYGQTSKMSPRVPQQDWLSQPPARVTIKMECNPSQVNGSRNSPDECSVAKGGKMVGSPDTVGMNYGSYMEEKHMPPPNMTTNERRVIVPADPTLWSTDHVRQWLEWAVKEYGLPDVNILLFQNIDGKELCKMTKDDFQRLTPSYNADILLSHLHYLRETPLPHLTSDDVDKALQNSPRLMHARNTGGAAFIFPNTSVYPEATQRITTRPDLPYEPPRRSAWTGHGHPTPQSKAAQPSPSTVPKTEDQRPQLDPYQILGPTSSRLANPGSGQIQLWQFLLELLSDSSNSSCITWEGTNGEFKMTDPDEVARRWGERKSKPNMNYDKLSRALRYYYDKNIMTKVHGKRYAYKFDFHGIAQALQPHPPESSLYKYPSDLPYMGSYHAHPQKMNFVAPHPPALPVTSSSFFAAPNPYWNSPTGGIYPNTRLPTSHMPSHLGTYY
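His-tagged ERG Ets domain (1 uM in the protein solution; 300mM KCl, 50mM Tris-HCl, 1mM EDTA, 1mM DTT, pH 7.5) received compound, then a probe mix of 5 nM fluorescein-DNA and 100nM Texas-615-DNA. Fluorescence polarization was read for both dyes.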
RORg inh: blocks mouse ROR gamma transcriptional activity | P51450 | Drosophila S2 Gal4-RORgamma UAS-luciferase reporter, 20 h | Potency, µM (titrated, usually from 53.6 µM), without a hit: top-dose activity change, negative = inhibition, usual class: inhibitors | hit rate 5.4% among 310,000 | AID 2551; further: potency means the concentration at half of the fitted maximal effect; on the % scale 0 is the no-effect control and ±100 the full control effect; nearly all actives have a fitted effect of over 60% in size
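Drosophila S2 cells stably expressing Gal4-DBD/mouse RORγ fusion under metallothionein promoter plus UAS-luciferase; compound 1 h, then 700 uM CuSO4 induction for 20 h at ambient temperature; inhibition read as reduced luminescence.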
a7 integrin act: integrin-mediated muscular dystrophy alleviation activation; AID 624291; Potency, µM (doses to about 38.3 µM), inactives show at the highest dose activation, most hits filed as activators; hit rate 0.064% among 350,000; alpha7betagal myoblasts, beta-gal FDG fluorescence, 48 h;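 further: potency means the concentration at half of the fitted maximal effect; 100% = response of the positive control SU9516; nearly all actives have a fitted effect of over 60% in size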
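alpha7betagal+/- myoblasts (passage 13, 250/well) treated 48 h at 37C with compounds at 1:260 dilution of DMSO stock. Lysed, then beta-galactosidase activity read as FDG fluorescence (ex 480/em 540) after 30 min, with pre-read for autofluorescence.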
Giardia killer: Giardia lamblia killing; activity change, % at 7.66 µM, hits read low; hit rate 0.15% among 340,000; Giardia lamblia trophozoite viability; in the data active means activity change below about -80%; inconclusive means between about -30% and that limit;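 further: parasites exposed to compound for two days anaerobically before the ATP read; on the % scale 0 is the no-effect control and ±100 the full control effect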
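Giardia lamblia trophozoites (100 cells/well) were incubated with compounds for 48 h at 37 deg C under anaerobic conditions. Viability was read as ATP content by one-step luminescence after 15-30 min at room temperature.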
Gal4-VP16 FLuc: counter-screen for ROR gamma inhibitors: Gal4-VP16 reporter; Drosophila S2 Gal4-VP16 UAS-luciferase, luminescence, 20 h; AID 2546; Potency, µM (series often up to 53.6 µM), for the others: top-dose activity, negative = inhibition, most hits filed as inhibitors; hit rate 3.5% among 310,000;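 further: Gal4-VP16 expression switched on by copper sulfate through the metallothionein promoter; potency means the concentration at half of the fitted maximal effect; on the % scale 0 is the no-effect control and ±100 the full control effect; nearly all actives have a fitted effect of over 50% in size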
* hit, by the source's call; ? = inconclusive; nt = no result shown; [ ] = dose if it differs, or a comment. Unless noted, the call rests on the fitted dose curve; in most records, active means well fitted curve in the direction sought with a large enough effect; inconclusive means small, poorly fitted or top-dose-only effect, or another doubt; inactive means no such curve, though single readings can be large; an effect the other way counts as inactive or inconclusive.

SMILES	ERG Ets-DNA blk	RORg inh	a7 integrin act	Giardia killer	Gal4-VP16 FLuc
C=C(C)CNC(=S)N/N=C(\C)c1ccc(OC)cc1	13%	2.2µM*	-10%	?	5µM*
O=[N+]([O-])c1cccc(/C=N/n2c(COc3ccccc3)n[nH]c2=S)c1	-8%	13µM*	?	-9	?
Cc1ccc(Cl)cc1NC(=O)CSC(N)=O	-10%	?	6%	-9	?
Cc1csc(NC(=O)c2ccc(OCC3CCCO3)cc2)n1 (centres undefined)	-5%	3.5µM*	9%	-15	?
O=C1c2ccccc2C(=O)C1(c1ccccc1)N1CCN(c2cccc(C(F)(F)F)c2)CC1	-1%	nt	nt	nt	nt
COc1cccc(OC)c1C(=O)NC(=S)NCc1ccccc1	1%	10µM*	-9%	14	?
Cc1cc(NC(=O)/C=C/c2ccc(F)cc2)n(-c2nc3ccccc3[nH]2)n1	2%	1.3µM*	-9%	-11	1µM*
CC(=O)N1CCN(C(=S)c2ccc(N(C)C)cc2)CC1	nt	-18%	-21%	2	9%
COCc1cc(=O)n2[nH]cc(-c3ccccc3)c2n1	13%	13µM*	13%	-3	10µM*
COc1ccc(NC(=S)NC(NC(=O)/C=C/c2ccccc2)C(Cl)(Cl)Cl)cc1 (centres undefined)	-9%	?	-38%	19	?
COC(=O)c1ccc(/C=C/C(=O)O)cc1	-8%	-27%	-47%	-20	-24%
COC(=O)c1cc(S(=O)(=O)N2CCCCCC2)cn1C	-3%	0%	-18%	-22	2%
COc1ccc(/C=C/C(=O)Nc2cc(C)nn2-c2nc3ccccc3n2Cc2cccc([N+](=O)[O-])c2)cc1	-8%	2%	25%	15	-2%
CCOC(=O)c1ccc(NC(=O)CC2OCCN(CC)C2=O)cc1 (centres undefined)	-15%	20µM*	-20%	2	?
COc1ccccc1CNS(=O)(=O)c1cc(C(=O)Nc2cccc(C(F)(F)F)c2)ccc1F	-1%	nt	nt	nt	nt
O=C(/C(N=Nc1cccc([N+](=O)[O-])c1)=C(/O)c1ccc(Br)cc1)C(F)(F)F	nt	7.9µM*	nt	nt	4.5µM*
Cc1ccccc1-c1nc(CN(Cc2c(C)nn(C)c2C)C2CC2)c(C)o1	3%	5.6µM*	-20%	18	13µM*
Fc1cccc(F)c1/C=N/Nc1ccccn1	-4%	?	6%	4	-24%
CCCn1c(=O)c(C(=O)NCCc2ccc(Cl)cc2)c(O)c2ccccc21	-1%	14µM*	23%	13	?
CC(C)c1ccc(/C=N/NC(=O)c2nnn(-c3nonc3N)c2CSC2=NCCS2)cc1	-1%	16µM*	-37%	0	?
CN(C)CCNC(=O)c1ccc(Cn2c(=O)c3cccn3c3cccnc32)cc1	7%	nt	nt	nt	nt
COc1ccc(NS(=O)(=O)c2cccc(C(=O)NN=C(C)c3ccco3)c2)cc1	8%	nt	-20%	-25	nt
Cc1cccc(C)c1NC(=O)c1ccc([N+](=O)[O-])s1	7%	-28%[10 µM]	-46%	?	?
Cc1cc(N/N=C/c2ccccc2Br)nc2ccccc12	-3%	0.56µM*	-8%	-16	16µM*
Cc1ccc2c(c1)N(C(=O)N1CCC(C(=O)Nc3cccc(F)c3)CC1)CCO2	-3%	nt	nt	nt	nt
SMILES	ERG Ets-DNA blk	RORg inh	a7 integrin act	Giardia killer	Gal4-VP16 FLuc
COc1ccc(C(=O)NCCSCc2ccc(C)cc2)cc1	-4%	8%	-14%	6	-1%
C/C(Cn1nnc([N+](=O)[O-])n1)=N\NC(=O)c1ccc(Cl)c(Cl)c1	nt	13µM*	-23%	-24	?
CCc1cc(-c2n[nH]c(=S)n2C(C)c2ccccc2)cs1 (centres undefined)	-3%	-83%	-27%[7.66 µM]	14	-74%
O=C(O)c1ccc(N/N=C/c2c(F)cccc2Cl)cc1	6%	2µM*	?	-1	0.71µM*
CCCn1c(CCc2ccccc2)n[nH]c1=S	-8%	7.1µM*	-48%	-9	18µM*
Cc1cccc(-n2cc(-c3ccc([N+](=O)[O-])cc3)[nH]c2=S)c1	-12%	7.1µM*	-14%	-11	4µM*
O=C(N/N=C/c1ccccn1)c1cc(-c2ccc(Cl)cc2)nc2ccccc12	4%	0.4µM*	-23%	11	0.71µM*
CSc1sc(-c2ccnc(=S)[nH]2)c(-c2ccccc2)c1C#N	1%	-26%	2%	-2	7%
O=c1c2ccccc2[nH]c(=S)n1CC1CCCO1 (centres undefined)	-1%	nt	1%	4	nt
CCCCCCCCCCCCC/C=C/[C@@H](O)C(CO)NC(C)=O (some centres undefined)	nt	-13%	nt	nt	1%
CCCCNC(=O)C(c1ccc(OCC(=O)OC)c(C(=O)OC)c1)N(CCc1ccccn1)C(=O)CCCCCN1C(=O)NC(c2ccc(-c3ccccc3)cc2)C(C(=O)OCc2ccccc2)=C1C (centres undefined)	nt	23%	nt	nt	-16%
CN(C)S(=O)(=O)c1cccc(NC(=O)c2cncc(Br)c2)c1	nt	?	1%	3	?
O=c1c(Cl)c(Cl)cnn1Cc1ccccc1Cl	-6%	1.1µM*	-61%	4	?
C=C(C)CNC(=S)NN=C1c2ccccc2-c2ccccc21	32%	3.2µM*	0%	-4	?
CC(=O)C1C(=O)C=C(c2cccs2)CC1c1ccccc1 (centres undefined)	10%	13µM*	-12%	6	-8%
c1ccc(-c2ccc(-c3ccccc3)[nH]2)cc1	-13%	nt	-20%	-13	nt
COc1ccc(C(=O)NC(=S)NNC(=O)c2cccc(C)c2)cc1	-6%	nt	-26%	-11	nt
CCCCN(Cc1ccc(C(=O)N[C@H](C(=O)O)C(C)C)cc1)C(=O)C(c1ccccc1)c1ccccc1	-8%	nt	-17%	2	nt
Cc1c(Cl)cccc1NC(=S)NCCc1ccc(S(N)(=O)=O)cc1	4%	8%	5%	-3	11%
CCCCN(CCCC)C(=O)CSc1nnc2n(C)c(=O)c3c4c(sc3n12)CCCC4	-1%	?	13%	-9	4.5µM*
CCOc1ccc(C(=O)N2CCC(c3nnc(-c4ccccc4OC)o3)CC2)cc1	3%	nt	nt	nt	nt
CCOc1ccc(C(=O)Cc2ccccc2)cc1	nt	nt	11%	-7	nt
O=[N+]([O-])c1ccc(O)c(-c2nn[nH]n2)c1	1%	10µM*	8%	4	-24%
COCc1nnc(NC(=O)c2ccc(S(=O)(=O)N(CC(C)C)CC(C)C)cc2)o1	-2%	0.63µM*	-10%	7	2.5µM*
CCC(=O)N1CCN(c2ccc(NC(=S)NC(=O)COc3ccccc3)cc2)CC1	-1%	?	?	2	13µM*
CCC(C(=O)Nc1ccncc1)c1ccccc1 (centres undefined)	-1%	?	3%	-4	13µM*
COc1c2occc2c(OC)c2c(=O)cc(C(F)(F)C(F)(F)F)oc12	nt	13%	0%	-1	1%
Nc1cnn([C@@H]2O[C@H](CO)[C@@H](O)[C@H]2O)c(=O)n1	nt	5%	nt	nt	5%
CCOc1ccc(-n2c(=O)c3sc4ccccc4c3n(Cc3ccc(F)cc3)c2=O)cc1	0%	nt	nt	nt	nt
CCNC(=O)NC(=O)COC(=O)CCCc1nc2ccccc2s1	-3%	-12%	6%	-3	0%
